Our source for the growth inhibition values is PubChem BioAssay (NCI).

The panel holds about 79,000 compounds, 15% with a hit somewhere; the sample as a whole holds those more often. The source made the active and inactive calls. No stated cut-off is given here; in the data, active means growth inhibition above about 70%; inactive means the rest.

A short description of one assay: NCI Yeast Anticancer Drug Screen. Data for the rad50EPP+ strain (AID 151).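 Further: 0% = growth of vehicle-treated control cultures.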 Conditions: S. cerevisiae rad50 mutant strain, at 1.2 µM, hits give high values. In outline: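 Read-out is yeast growth inhibition relative to vehicle; cells used were the rad50EPP+ strain.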
As to `C/C(=N\NC(=S)SCc1ccccc1)c1ccccn1`, the growth inhibition was 40% (inactive).
Turning to `CC[C@@]1(O)C(=O)OCc2c1cc1n(c2=O)Cc2cc3c(N)cccc3nc2-1`, the growth inhibition is 13% (inactive).
In the case of `CN(C)c1ccc(Sc2ccc3nc(N)nc(N)c3c2)cc1`, the growth inhibition is 15% (inactive).
With `CC(=O)OCCOCNC(=S)N/N=C(\C)c1cnccn1`, the growth inhibition is 9% (inactive).
`COc1ccc(C2c3cc4c(cc3OC(C)(O)C2C)OCO4)c(OC)c1` (stereo not drawn): the growth inhibition is 6% (inactive).
As to `COc1cc(C2SCC(=O)N2c2ccc(-c3ccc(-n4c(-c5ccccc5)nc5ccccc5c4=O)cc3)cc2)cc(OC)c1OC` (stereo not drawn), the growth inhibition is -2% (inactive).
As to `COc1ccc(Br)c(C(=O)Sc2nnnn2-c2cccc(Cl)c2)c1`, the growth inhibition is 3% (inactive).
Regarding `O=C(NNc1ccnc2cc(Cl)ccc12)/C(=C\c1ccccc1Cl)NC(=O)c1ccccc1`, the growth inhibition was 17% (inactive).
With `CSC(=S)Nc1cccc(C)n1`, the growth inhibition is -15% (inactive).
Regarding `O=C(/C=C\c1ccc(Cl)cc1Cl)c1cccs1`, the growth inhibition was 9% (inactive).
As to `COc1ccc(-c2cn(-c3ccc(I)cc3)c3ncnc(N)c23)cc1`, the growth inhibition is -2% (inactive).
For `CN(C)c1ccc(C(C#N)=C(C#N)C#N)cc1`, the growth inhibition is 1% (inactive).
For the compound `COc1cc(/C=C2\CCc3ccccc3C2=O)cc(OC)c1OC`, the growth inhibition is 1% (inactive).
The same measure, in the same setting: the value for `CC(C)/C(Cl)=N\OC(=O)Nc1cccc(Cl)c1` was -2% (inactive).
Take `CC1(C)[C@@H]2CC[C@]1(C)[C@H](OC(=O)CSC#N)C2`: the growth inhibition is -1% (inactive).
With `NNC(=O)CCc1ccc2ccc3ccccc3c2c1`, the growth inhibition is 2% (inactive).
The same measure, in the same setting: the value for `COc1ccc(/C(C)=N/OC(=O)c2c(-c3ccccc3Cl)noc2C)cc1CN1CCOCC1` was -36% (inactive).
Consider `C=CC(C)(O)CCC1C(=C)C(O)CC2C(C)(C)CCCC12C` (stereo not drawn), for which the growth inhibition was 4% (inactive).
Same read-out and setting: as for `S=C(Nc1ccc(Cl)c(Cl)c1)SCc1ccc2c(c1)OCO2`, the figure is 27% (inactive); as for `COc1cc(C2C3=C(COC3=O)Oc3cc4c(cc32)OCO4)ccc1O` (stereo not drawn), -3% (inactive).
For the compound `S=C(Nc1ccc(Cl)cc1)SC1CCCCC1`, the growth inhibition is 7% (inactive).
Consider `Nc1nc(-c2cccnc2)cc(-c2cc(-c3cccnc3)nc(N)n2)n1`, for which the growth inhibition is -2% (inactive).
`COC1=CC(=O)C2C(C1=O)C(c1ccc(Cl)cc1)[C@@H]2C` (stereo partly drawn): the growth inhibition was 29% (inactive).
On to `c1ccc(-c2nc3cccnc3s2)cc1`, for which the growth inhibition is 3% (inactive).
For `O=[N+]([O-])c1cc(CCl)ccc1CCl`, the growth inhibition was 16% (inactive).
For `COc1ccc(/C=C2\SC(=S)N(/C=C/c3nc4ccccc4[nH]c3=O)C2=O)cc1OC`, the growth inhibition was 1% (inactive).
In the case of `CCCN(CCC)CC(O)c1cc(-c2ccc(Cl)cc2)nc2c(C)c(Cl)ccc12` (stereo not drawn), the growth inhibition was -2% (inactive).
Turning to `O=C(Nc1ccccc1)OCCc1ccc(Cl)c(Cl)c1`, the growth inhibition is 7% (inactive).
For the compound `CC(O)C(O)C(O)C(/C=N\Nc1ccccc1)=N/Nc1ccccc1` (stereo not drawn), the growth inhibition was 14% (inactive).
The same measure, in the same setting: the value for `C#CCCCc1ccccc1` was -65% (inactive); that for `CC(=O)Cc1ccc[cH-]1.[Fe+2].c1cc[cH-]c1` was 3% (inactive).
The same measure, in the same setting: the value for `Cc1cc(I)ccc1N` was -24% (inactive); that for `FC(F)(F)c1cc(NC(=S)N2c3ccccc3-n3cccc3C2c2cccnc2)cc(C(F)(F)F)c1` (stereo not drawn) was 1% (inactive); that for `CC(C)(CN1CCCCC1)C(=O)CC(SCCS(=O)(=O)O)c1ccc(Br)cc1` (stereo not drawn) was -2% (inactive).
Regarding `C[Si](C)(C)CNC(=O)OCc1ccccc1`, the growth inhibition was 1% (inactive).
Regarding `CC(C(=O)N1C(=O)N(C(=O)[C@H](C)C(O)c2ccccc2)[C@H](c2ccccc2)[C@H]1c1ccccc1)[C@@H](O)c1ccccc1` (stereo partly drawn), the growth inhibition was -4% (inactive).
Turning to `Oc1cccc2c(Cl)ccnc12`, the growth inhibition is 83% (active).
Take `O=C1C=CC(=C(c2ccccc2)c2ccccc2)c2ccccc21`: the growth inhibition was 9% (inactive).
For `S=C(S)NN1CCOCC1`, the growth inhibition was 96% (active).

Still in this assay, the particulars now being: S. cerevisiae rad50 mutant strain, at 3.7 µM, hits give high values.
Turning to `C/C(=N\NC(=S)SCc1ccccc1)c1ccccn1`, the growth inhibition is 47% (inactive).
For `CC[C@@]1(O)C(=O)OCc2c1cc1n(c2=O)Cc2cc3c(N)cccc3nc2-1`, the growth inhibition is 30% (inactive).
The same measure, in the same setting: the value for `CN(C)c1ccc(Sc2ccc3nc(N)nc(N)c3c2)cc1` was 30% (inactive).
Same read-out and setting: the value for `CC(=O)OCCOCNC(=S)N/N=C(\C)c1cnccn1` was 9% (inactive).
As for `COc1ccc(C2c3cc4c(cc3OC(C)(O)C2C)OCO4)c(OC)c1` (stereo not drawn), the growth inhibition was 7% (inactive).
As for `COc1cc(C2SCC(=O)N2c2ccc(-c3ccc(-n4c(-c5ccccc5)nc5ccccc5c4=O)cc3)cc2)cc(OC)c1OC` (stereo not drawn), the growth inhibition was -1% (inactive).
Still for that read-out and setting: as for `COc1ccc(Br)c(C(=O)Sc2nnnn2-c2cccc(Cl)c2)c1`, the figure is -19% (inactive).
As for `O=C(NNc1ccnc2cc(Cl)ccc12)/C(=C\c1ccccc1Cl)NC(=O)c1ccccc1`, the growth inhibition was 55% (inactive).
Take `CSC(=S)Nc1cccc(C)n1`: the growth inhibition was -19% (inactive).
Still for that read-out and setting: as for `O=C(/C=C\c1ccc(Cl)cc1Cl)c1cccs1`, the figure is 23% (inactive); as for `COc1ccc(-c2cn(-c3ccc(I)cc3)c3ncnc(N)c23)cc1`, 1% (inactive).
Turning to `CN(C)c1ccc(C(C#N)=C(C#N)C#N)cc1`, the growth inhibition is 3% (inactive).
Same read-out and setting: the value for `COc1cc(/C=C2\CCc3ccccc3C2=O)cc(OC)c1OC` was 2% (inactive); that for `CC(C)/C(Cl)=N\OC(=O)Nc1cccc(Cl)c1` was -2% (inactive).
For the compound `CC1(C)[C@@H]2CC[C@]1(C)[C@H](OC(=O)CSC#N)C2`, the growth inhibition is 4% (inactive).
On to `NNC(=O)CCc1ccc2ccc3ccccc3c2c1`, for which the growth inhibition is 4% (inactive).
`COc1ccc(/C(C)=N/OC(=O)c2c(-c3ccccc3Cl)noc2C)cc1CN1CCOCC1`: the growth inhibition is -39% (inactive).
As for `C=CC(C)(O)CCC1C(=C)C(O)CC2C(C)(C)CCCC12C` (stereo not drawn), the growth inhibition is -6% (inactive).
Still for that read-out and setting: as for `S=C(Nc1ccc(Cl)c(Cl)c1)SCc1ccc2c(c1)OCO2`, the figure is 84% (active); as for `COc1cc(C2C3=C(COC3=O)Oc3cc4c(cc32)OCO4)ccc1O` (stereo not drawn), 0% (inactive); as for `S=C(Nc1ccc(Cl)cc1)SC1CCCCC1`, 22% (inactive).
`Nc1nc(-c2cccnc2)cc(-c2cc(-c3cccnc3)nc(N)n2)n1`: the growth inhibition is -3% (inactive).
Consider `COC1=CC(=O)C2C(C1=O)C(c1ccc(Cl)cc1)[C@@H]2C` (stereo partly drawn), for which the growth inhibition was 64% (inactive).
Regarding `c1ccc(-c2nc3cccnc3s2)cc1`, the growth inhibition is 7% (inactive).
For `O=[N+]([O-])c1cc(CCl)ccc1CCl`, the growth inhibition is 44% (inactive).
Consider `COc1ccc(/C=C2\SC(=S)N(/C=C/c3nc4ccccc4[nH]c3=O)C2=O)cc1OC`, for which the growth inhibition is 3% (inactive).
Take `CCCN(CCC)CC(O)c1cc(-c2ccc(Cl)cc2)nc2c(C)c(Cl)ccc12` (stereo not drawn): the growth inhibition was 1% (inactive).
Take `O=C(Nc1ccccc1)OCCc1ccc(Cl)c(Cl)c1`: the growth inhibition is 26% (inactive).
As to `CC(O)C(O)C(O)C(/C=N\Nc1ccccc1)=N/Nc1ccccc1` (stereo not drawn), the growth inhibition is 26% (inactive).
`C#CCCCc1ccccc1`: the growth inhibition is -72% (inactive).
Turning to `CC(=O)Cc1ccc[cH-]1.[Fe+2].c1cc[cH-]c1`, the growth inhibition is 4% (inactive).
For `Cc1cc(I)ccc1N`, the growth inhibition was -11% (inactive).
Consider `FC(F)(F)c1cc(NC(=S)N2c3ccccc3-n3cccc3C2c2cccnc2)cc(C(F)(F)F)c1` (stereo not drawn), for which the growth inhibition is 6% (inactive).
For the compound `CC(C)(CN1CCCCC1)C(=O)CC(SCCS(=O)(=O)O)c1ccc(Br)cc1` (stereo not drawn), the growth inhibition is -4% (inactive).
The same measure, in the same setting: the value for `C[Si](C)(C)CNC(=O)OCc1ccccc1` was -1% (inactive); that for `CC(C(=O)N1C(=O)N(C(=O)[C@H](C)C(O)c2ccccc2)[C@H](c2ccccc2)[C@H]1c1ccccc1)[C@@H](O)c1ccccc1` (stereo partly drawn) was -4% (inactive).
`Oc1cccc2c(Cl)ccnc12`: the growth inhibition is 102% (active).
As to `O=C1C=CC(=C(c2ccccc2)c2ccccc2)c2ccccc21`, the growth inhibition was 7% (inactive).
For `S=C(S)NN1CCOCC1`, the growth inhibition is 80% (active).
